ChEMBL document CHEMBL1961873, “Compounds: GSK PKIS; Assays: Nanosyn kinase panel” (2012)

Legend:
[1] = biological target: Sphingosine kinase 1 (Homo sapiens) (UniProt Q9NYA1); settings: at 1 µM;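 further: mean SPHK1 inhibition value reported from the GSK PKIS kinase panel screen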
[2] = biological target: T1, Sphingosine kinase 2 (Homo sapiens) (UniProt Q9NRA0); settings: at 0.1 µM
T1 sequence (whole entry): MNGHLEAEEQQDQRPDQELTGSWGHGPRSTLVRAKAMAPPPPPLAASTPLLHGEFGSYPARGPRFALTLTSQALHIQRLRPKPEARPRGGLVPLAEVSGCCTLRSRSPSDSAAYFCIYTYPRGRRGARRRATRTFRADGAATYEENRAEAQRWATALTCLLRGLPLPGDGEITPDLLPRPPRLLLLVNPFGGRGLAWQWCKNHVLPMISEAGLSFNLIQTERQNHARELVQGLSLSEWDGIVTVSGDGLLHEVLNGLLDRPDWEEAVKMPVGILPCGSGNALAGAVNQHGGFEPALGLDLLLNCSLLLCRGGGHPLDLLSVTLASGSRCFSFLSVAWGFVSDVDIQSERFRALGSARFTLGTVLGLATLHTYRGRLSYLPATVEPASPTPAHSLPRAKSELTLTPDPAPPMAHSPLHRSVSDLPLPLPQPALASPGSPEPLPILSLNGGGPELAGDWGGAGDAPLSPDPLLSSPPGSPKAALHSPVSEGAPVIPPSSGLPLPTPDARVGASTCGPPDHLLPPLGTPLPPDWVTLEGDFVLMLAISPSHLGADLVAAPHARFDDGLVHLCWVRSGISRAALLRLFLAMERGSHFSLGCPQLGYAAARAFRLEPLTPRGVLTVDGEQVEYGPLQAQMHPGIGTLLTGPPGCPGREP

[3] = biological target: T1, Sphingosine kinase 2 (Homo sapiens); settings: at 1 µM
[4] = biological target: Casein kinase II subunit alpha (Homo sapiens) (UniProt P68400); settings: at 0.1 µM
[5] = biological target: Casein kinase II subunit alpha (Homo sapiens) (UniProt P68400); settings: at 1 µM
[6] = biological target: T2, Inhibitor of nuclear factor kappa-B kinase subunit alpha (Homo sapiens) (UniProt O15111); settings: at 0.1 µM
T2 sequence (whole entry): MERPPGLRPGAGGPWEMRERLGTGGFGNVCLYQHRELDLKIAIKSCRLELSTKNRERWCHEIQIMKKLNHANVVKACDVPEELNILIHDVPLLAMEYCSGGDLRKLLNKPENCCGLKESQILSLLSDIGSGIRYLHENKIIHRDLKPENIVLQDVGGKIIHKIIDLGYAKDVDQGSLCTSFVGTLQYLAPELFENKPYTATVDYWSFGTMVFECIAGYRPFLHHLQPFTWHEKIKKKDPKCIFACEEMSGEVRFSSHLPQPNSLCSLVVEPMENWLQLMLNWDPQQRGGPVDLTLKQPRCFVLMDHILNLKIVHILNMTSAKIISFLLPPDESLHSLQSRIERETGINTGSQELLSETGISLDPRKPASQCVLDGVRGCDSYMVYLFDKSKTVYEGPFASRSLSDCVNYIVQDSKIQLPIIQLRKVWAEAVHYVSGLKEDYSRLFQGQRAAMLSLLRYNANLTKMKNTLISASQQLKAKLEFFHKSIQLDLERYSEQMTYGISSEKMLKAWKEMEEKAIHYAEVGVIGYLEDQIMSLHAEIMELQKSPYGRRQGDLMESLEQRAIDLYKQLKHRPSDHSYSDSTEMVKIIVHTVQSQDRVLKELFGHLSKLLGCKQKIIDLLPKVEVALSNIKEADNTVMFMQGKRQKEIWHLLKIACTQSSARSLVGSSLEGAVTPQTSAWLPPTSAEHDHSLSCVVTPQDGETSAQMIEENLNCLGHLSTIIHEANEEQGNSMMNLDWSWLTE

[7] = biological target: T2, Inhibitor of nuclear factor kappa-B kinase subunit alpha (Homo sapiens); settings: at 1 µM
[8] = biological target: T3, Inhibitor of nuclear factor kappa-B kinase subunit beta (Homo sapiens) (UniProt O14920); settings: at 0.1 µM
T3 sequence (whole entry): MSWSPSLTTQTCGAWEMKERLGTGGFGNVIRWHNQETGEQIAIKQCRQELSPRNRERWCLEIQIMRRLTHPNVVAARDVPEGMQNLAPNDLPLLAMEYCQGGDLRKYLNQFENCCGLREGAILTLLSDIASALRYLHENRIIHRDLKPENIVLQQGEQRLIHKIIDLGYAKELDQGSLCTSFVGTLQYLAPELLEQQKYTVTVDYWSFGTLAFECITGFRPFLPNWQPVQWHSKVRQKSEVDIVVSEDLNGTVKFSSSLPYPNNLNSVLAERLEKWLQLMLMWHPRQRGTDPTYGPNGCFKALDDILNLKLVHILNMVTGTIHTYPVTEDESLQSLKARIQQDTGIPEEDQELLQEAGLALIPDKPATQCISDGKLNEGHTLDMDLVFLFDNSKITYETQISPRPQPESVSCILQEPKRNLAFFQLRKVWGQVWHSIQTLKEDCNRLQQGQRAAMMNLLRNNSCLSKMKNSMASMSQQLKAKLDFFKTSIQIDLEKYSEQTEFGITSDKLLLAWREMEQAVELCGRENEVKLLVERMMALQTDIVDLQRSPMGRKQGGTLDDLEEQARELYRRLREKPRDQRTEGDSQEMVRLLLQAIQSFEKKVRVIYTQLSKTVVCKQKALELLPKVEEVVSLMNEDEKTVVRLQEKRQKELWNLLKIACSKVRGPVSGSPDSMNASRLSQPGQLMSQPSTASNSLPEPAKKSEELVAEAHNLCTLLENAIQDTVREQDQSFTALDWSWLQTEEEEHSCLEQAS

[9] = biological target: T3, Inhibitor of nuclear factor kappa-B kinase subunit beta (Homo sapiens); settings: at 1 µM
[10] = biological target: T4, Inhibitor of nuclear factor kappa-B kinase subunit epsilon (Homo sapiens) (UniProt Q14164); settings: at 0.1 µM
T4 sequence (whole entry): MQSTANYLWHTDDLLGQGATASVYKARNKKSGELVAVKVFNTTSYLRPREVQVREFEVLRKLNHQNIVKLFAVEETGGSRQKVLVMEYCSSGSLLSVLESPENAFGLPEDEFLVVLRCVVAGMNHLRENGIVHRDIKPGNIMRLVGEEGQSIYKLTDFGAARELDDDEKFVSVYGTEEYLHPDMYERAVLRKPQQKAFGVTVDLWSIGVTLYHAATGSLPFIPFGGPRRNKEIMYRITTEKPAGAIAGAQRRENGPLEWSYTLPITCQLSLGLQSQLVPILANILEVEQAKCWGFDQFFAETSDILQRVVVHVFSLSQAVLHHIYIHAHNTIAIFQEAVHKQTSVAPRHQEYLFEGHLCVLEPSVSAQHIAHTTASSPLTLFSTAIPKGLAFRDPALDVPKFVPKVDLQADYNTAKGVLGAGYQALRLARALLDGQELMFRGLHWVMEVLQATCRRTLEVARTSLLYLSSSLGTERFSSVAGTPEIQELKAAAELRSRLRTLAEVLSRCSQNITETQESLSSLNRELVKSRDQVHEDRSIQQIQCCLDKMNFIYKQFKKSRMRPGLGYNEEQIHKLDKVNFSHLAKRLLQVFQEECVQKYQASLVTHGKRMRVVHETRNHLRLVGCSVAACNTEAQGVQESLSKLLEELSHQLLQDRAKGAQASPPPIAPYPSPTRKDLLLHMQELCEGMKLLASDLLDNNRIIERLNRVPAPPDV

[11] = biological target: T4, Inhibitor of nuclear factor kappa-B kinase subunit epsilon (Homo sapiens); settings: at 1 µM
[12] = biological target: T5, Serine/threonine-protein kinase Nek1 (Homo sapiens) (UniProt Q96PY6); settings: at 0.1 µM
T5 sequence (whole entry): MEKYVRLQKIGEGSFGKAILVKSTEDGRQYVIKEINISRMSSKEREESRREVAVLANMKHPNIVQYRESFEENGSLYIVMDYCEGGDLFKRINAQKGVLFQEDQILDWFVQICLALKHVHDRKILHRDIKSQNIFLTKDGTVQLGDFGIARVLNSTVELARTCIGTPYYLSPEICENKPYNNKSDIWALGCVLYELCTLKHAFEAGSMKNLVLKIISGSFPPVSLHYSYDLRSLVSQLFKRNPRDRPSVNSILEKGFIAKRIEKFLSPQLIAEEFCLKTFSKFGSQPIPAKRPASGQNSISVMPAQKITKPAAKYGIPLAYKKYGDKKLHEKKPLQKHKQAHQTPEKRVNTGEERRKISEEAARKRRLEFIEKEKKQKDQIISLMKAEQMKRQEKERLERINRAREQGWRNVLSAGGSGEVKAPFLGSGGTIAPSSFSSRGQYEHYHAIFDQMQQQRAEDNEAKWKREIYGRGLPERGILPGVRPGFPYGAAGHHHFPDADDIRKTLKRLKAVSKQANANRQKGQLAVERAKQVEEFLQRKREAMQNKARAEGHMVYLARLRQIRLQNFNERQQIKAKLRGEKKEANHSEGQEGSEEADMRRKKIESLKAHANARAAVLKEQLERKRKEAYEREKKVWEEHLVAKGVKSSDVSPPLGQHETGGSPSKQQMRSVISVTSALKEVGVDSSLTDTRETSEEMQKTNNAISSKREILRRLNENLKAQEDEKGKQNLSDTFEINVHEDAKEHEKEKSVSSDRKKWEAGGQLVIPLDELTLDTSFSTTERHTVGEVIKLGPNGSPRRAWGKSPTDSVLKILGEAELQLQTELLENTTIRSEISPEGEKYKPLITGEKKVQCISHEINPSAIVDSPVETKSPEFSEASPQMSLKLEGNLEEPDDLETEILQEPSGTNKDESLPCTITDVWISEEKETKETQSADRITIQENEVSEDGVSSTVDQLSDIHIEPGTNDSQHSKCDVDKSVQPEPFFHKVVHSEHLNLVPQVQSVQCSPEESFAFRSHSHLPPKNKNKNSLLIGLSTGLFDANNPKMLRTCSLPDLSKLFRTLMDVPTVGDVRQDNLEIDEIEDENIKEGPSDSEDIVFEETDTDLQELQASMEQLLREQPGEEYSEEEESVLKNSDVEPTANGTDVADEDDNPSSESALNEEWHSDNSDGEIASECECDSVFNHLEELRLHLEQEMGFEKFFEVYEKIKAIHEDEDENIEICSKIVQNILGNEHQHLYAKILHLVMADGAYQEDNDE

[13] = biological target: T5, Serine/threonine-protein kinase Nek1 (Homo sapiens); settings: at 1 µM
[14] = biological target: T6, Serine/threonine-protein kinase Nek2 (Homo sapiens) (UniProt P51955); settings: at 0.1 µM
T6 sequence (whole entry): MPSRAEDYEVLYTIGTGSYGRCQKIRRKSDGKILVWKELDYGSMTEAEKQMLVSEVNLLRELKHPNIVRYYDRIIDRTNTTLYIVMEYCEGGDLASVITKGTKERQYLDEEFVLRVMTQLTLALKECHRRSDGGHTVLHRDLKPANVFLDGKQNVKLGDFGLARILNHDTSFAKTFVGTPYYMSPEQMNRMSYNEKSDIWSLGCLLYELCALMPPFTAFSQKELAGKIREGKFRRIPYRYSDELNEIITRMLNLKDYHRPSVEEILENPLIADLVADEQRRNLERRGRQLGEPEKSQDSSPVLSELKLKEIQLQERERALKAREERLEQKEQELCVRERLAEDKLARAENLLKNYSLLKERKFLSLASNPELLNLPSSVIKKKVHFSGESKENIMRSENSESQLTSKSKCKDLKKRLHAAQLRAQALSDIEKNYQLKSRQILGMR

[15] = biological target: T6, Serine/threonine-protein kinase Nek2 (Homo sapiens); settings: at 1 µM
[16] = biological target: Serine/threonine-protein kinase Nek6 (Homo sapiens) (UniProt Q9HC98); settings: at 0.1 µM
[17] = biological target: Serine/threonine-protein kinase Nek6 (Homo sapiens) (UniProt Q9HC98); settings: at 1 µM
[18] = biological target: Serine/threonine-protein kinase Nek7 (Homo sapiens) (UniProt Q8TDX7); settings: at 0.1 µM
[19] = biological target: Serine/threonine-protein kinase Nek7 (Homo sapiens) (UniProt Q8TDX7); settings: at 1 µM
[20] = biological target: T7, Serine/threonine-protein kinase Nek9 (Homo sapiens) (UniProt Q8TD19); settings: at 0.1 µM;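 further: reported value is the mean percent inhibition of NEK9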
T7 sequence (whole entry): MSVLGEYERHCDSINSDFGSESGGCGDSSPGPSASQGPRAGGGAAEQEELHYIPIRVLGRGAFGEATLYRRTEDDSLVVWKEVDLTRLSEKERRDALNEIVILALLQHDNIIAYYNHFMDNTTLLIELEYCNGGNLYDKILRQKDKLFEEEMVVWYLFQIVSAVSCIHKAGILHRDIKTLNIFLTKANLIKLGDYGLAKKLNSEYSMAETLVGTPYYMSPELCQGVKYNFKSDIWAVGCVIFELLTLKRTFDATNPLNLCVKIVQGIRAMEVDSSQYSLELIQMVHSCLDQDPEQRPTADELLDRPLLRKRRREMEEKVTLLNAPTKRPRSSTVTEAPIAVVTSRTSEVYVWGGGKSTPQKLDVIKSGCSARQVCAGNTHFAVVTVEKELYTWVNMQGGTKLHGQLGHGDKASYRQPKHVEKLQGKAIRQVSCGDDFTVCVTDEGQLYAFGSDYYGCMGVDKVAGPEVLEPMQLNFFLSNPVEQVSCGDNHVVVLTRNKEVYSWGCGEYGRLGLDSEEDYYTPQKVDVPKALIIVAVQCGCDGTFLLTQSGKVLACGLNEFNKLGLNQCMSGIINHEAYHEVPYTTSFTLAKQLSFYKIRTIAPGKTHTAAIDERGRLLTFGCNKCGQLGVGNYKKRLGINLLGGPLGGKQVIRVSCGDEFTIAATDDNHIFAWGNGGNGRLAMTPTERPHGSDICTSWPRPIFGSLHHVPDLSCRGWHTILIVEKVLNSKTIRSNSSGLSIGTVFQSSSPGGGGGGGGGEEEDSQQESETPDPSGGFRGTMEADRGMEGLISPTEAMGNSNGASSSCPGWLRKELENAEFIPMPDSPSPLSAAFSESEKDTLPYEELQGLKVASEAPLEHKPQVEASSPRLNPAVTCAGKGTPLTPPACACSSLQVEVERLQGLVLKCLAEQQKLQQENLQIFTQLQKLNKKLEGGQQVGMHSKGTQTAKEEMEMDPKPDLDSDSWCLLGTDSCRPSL

Chain of Serine/threonine-protein kinase Nek7 (Homo sapiens) (Q8TDX7 whole entry, looked up): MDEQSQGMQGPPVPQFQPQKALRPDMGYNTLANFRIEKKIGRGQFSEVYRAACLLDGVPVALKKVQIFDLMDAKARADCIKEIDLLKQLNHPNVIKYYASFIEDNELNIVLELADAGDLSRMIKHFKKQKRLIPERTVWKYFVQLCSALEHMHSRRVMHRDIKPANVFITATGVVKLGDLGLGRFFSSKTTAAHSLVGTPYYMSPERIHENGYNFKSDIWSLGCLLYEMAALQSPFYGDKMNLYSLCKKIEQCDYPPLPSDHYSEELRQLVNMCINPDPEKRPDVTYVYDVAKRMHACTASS
Chain of Serine/threonine-protein kinase Nek6 (Homo sapiens) (Q9HC98 whole entry): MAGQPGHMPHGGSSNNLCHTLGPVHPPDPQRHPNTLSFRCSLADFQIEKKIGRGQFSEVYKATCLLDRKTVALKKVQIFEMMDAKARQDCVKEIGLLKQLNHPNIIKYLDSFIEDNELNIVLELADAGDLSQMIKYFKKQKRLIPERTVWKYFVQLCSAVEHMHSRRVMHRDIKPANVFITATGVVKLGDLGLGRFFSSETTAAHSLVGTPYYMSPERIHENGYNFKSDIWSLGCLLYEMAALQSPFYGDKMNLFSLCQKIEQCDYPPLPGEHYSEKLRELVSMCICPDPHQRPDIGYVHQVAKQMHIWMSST
Chain of Casein kinase II subunit alpha (Homo sapiens) (P68400 whole entry, looked up): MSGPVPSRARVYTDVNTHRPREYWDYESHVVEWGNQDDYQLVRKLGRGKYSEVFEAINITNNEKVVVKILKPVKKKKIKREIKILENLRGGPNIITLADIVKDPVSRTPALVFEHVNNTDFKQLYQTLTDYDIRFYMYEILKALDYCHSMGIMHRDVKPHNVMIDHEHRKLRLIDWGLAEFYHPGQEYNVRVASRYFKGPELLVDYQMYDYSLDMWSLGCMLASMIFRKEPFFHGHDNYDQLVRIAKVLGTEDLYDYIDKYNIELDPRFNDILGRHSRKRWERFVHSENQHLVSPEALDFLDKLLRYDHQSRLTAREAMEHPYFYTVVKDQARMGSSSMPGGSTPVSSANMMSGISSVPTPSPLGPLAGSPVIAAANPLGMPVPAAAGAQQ
Chain of Sphingosine kinase 1 (Homo sapiens) (Q9NYA1 whole entry): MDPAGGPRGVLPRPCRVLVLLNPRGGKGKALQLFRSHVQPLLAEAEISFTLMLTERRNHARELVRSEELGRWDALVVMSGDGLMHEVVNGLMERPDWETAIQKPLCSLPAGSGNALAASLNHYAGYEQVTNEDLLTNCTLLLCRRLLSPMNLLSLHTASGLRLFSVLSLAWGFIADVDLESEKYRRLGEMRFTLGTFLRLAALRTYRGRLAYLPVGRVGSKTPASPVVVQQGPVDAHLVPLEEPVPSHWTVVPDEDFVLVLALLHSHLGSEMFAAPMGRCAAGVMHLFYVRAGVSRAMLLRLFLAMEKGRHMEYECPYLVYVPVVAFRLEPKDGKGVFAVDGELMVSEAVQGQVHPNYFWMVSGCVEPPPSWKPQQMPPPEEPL

Row | Structure (SMILES) | inhibition [1] | inhibition [2] | inhibition [3] | inhibition [4] | inhibition [5] | inhibition [6] | inhibition [7] | inhibition [8] | inhibition [9] | inhibition [10] | inhibition [11] | inhibition [12] | inhibition [13] | inhibition [14] | inhibition [15] | inhibition [16] | inhibition [17] | inhibition [18] | inhibition [19] | inhibition [20]
1 | COc1cc(N2CCN(C(C)C)CC2)ccc1Nc1nc(Nc2ccc(F)cc2C(=O)NC[C@@H](O)CO)c2cc[nH]c2n1 | 5.85% | 0.95% | 0.89% | 4.77% | 15.7% | 6.97% | 11.1% | 7.85% | 9.5% | 8.4% | 10.3% | 2.75% | 4.63% | 5.32% | 5.19% | 1.82% | 3.84% | 5.49% | 3.45% | 2.99%
2 | CN(c1ccc(NC(=O)Nc2c(Cl)cccc2Cl)cc1)c1ccnc(Nc2cccc(CS(C)(=O)=O)c2)n1 | -2.39% | 0.77% | -0.82% | 2.18% | 6.66% | -7.42% | – | 3.11% | 2.65% | 6.91% | 8.6% | 1.38% | 1.93% | 0.12% | 1.07% | 0.64% | 1.86% | 1.01% | 1.59% | -4.22%
